# According to PubChem BioAssay:
# Values joined by “and” are separate entries in the source; they are usually repeats but may differ in a detail not shown here. Identical values can stand only once. The source holds several records for some structures; these can differ, active in one and inactive in another. Active and inactive are the calls of the source.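 The calls were made as follows, unless noted: active = z-score of at least 1.8 in each of two replicates, scored against plate mean and spread of sample wells; inactive = the rest.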
# Biological target: Mitogen-activated protein kinase 7 (Homo sapiens) (UniProt Q13164)
# Test: Gal4-ERK5 driven luciferase induction – cell-based, HTS, primary screen (AID 1508626;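 active = luciferase signal above three times the same-plate solvent-only control wells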;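 also: luciferase driven by Gal4-ERK5 fusion binding five Gal4 sites before minimal TATA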)
# Conditions: HeLa Gal4-ERK5 transactivation, 18 h, at 5 µM, stronger effect = higher value
# Chain of Mitogen-activated protein kinase 7 (Homo sapiens) (Q13164 whole entry, looked up, the tested form may be a part): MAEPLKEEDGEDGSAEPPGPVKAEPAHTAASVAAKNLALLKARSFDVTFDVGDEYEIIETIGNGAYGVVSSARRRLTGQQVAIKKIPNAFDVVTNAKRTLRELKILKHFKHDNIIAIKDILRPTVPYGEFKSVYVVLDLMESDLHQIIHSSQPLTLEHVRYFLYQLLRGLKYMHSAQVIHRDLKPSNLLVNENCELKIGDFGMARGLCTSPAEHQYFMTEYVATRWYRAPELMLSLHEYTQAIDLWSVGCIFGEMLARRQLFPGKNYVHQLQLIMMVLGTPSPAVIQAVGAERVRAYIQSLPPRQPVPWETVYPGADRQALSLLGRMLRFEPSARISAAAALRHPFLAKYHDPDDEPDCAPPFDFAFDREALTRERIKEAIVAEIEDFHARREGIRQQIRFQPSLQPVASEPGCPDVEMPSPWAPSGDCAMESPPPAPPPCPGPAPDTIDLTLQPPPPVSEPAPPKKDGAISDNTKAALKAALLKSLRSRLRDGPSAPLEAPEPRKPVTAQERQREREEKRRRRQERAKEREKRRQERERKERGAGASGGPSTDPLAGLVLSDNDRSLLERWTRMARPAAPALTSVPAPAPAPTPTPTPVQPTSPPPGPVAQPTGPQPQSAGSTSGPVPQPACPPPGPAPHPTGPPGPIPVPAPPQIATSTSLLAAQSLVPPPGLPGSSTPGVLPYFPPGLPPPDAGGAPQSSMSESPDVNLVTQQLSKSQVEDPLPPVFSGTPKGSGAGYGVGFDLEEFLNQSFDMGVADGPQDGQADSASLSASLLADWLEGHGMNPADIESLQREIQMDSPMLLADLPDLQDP
row,Structure (SMILES),luciferase signal
1,CCCCNc1ccc(C(=O)OCCN(C)C)cc1,76 AU (inactive)
2,Clc1ccc(C(c2ccccc2Cl)C(Cl)Cl)cc1 (stereo not drawn),56 AU (inactive)
3,CN1CCN2c3ccccc3Cc3ccccc3C2C1 (stereo not drawn),48 AU (inactive)
4,NCCS,76 AU (inactive)
5,CCOC(=O)C1=C[C@]2(CC)CCCN3CCc4c(n1c1ccccc41)[C@@H]32,52 AU (inactive)
6,CN1Cc2c(N)cccc2C(c2ccccc2)C1 (stereo not drawn),88 AU (inactive)
7,Nc1c(Br)cc(Br)cc1CNC1CCC(O)CC1 (stereo not drawn),84 AU (inactive)
8,O=C(O)CCC(=O)c1ccc(-c2ccccc2)cc1,68 AU (inactive)
9,NCCS(=O)(=O)O,80 AU (inactive)
10,CN(C)CCOC(=O)COc1ccc(Cl)cc1,64 AU (inactive)
11,COc1ccnc(CS(=O)c2nc3ccc(OC(F)F)cc3[nH]2)c1OC (stereo not drawn),56 AU (inactive)
12,COc1ccccc1OCC(O)CO (stereo not drawn),160 AU (inactive)
13,Cc1ccccc1N1C(=O)c2cc(S(N)(=O)=O)c(Cl)cc2NC1C (stereo not drawn),64 AU (inactive)
14,NC(N)=Nc1nc(CSCC/C(N)=N/S(N)(=O)=O)cs1,72 AU (inactive)
15,O=C(NC(Cc1cc(=O)[nH]c2ccccc12)C(=O)O)c1ccc(Cl)cc1 (stereo not drawn),40 AU (inactive)
16,COC(=O)N/N=C/c1c[n+]([O-])c2ccccc2[n+]1[O-],172 AU (inactive)
17,CC[N+](CC)(CC)CCOc1cccc(OCC[N+](CC)(CC)CC)c1OCC[N+](CC)(CC)CC,216 AU (active)
18,CO[C@]12C[C@@H](COC(=O)c3cncc(Br)c3)CN(C)[C@@H]1Cc1cn(C)c3cccc2c13,56 AU (inactive)
19,NCCCC(=O)O,56 AU (inactive)
20,O=C1CCc2cc(OCCCCc3nnnn3C3CCCCC3)ccc2N1,96 AU (inactive)

row,Structure (SMILES),luciferase signal
1,CCC1(C)CC(=O)NC1=O (stereo not drawn),64 AU (inactive)
2,CC(=O)Nc1ccc(O)cc1,40 AU (inactive)
3,C#CCN(C)Cc1ccccc1,60 AU (inactive)
4,NC(=O)c1ncn([C@@H]2O[C@H](CO)[C@@H](O)[C@H]2O)n1,36 AU (inactive)
5,NC(CO)C(=O)NNCc1ccc(O)c(O)c1O (stereo not drawn),132 AU (inactive)
6,C[n+]1ccccc1/C=N/O,84 AU (inactive)
7,O=C1C(=O)c2ccccc2C(O)=C1C1CCC(c2ccc(Cl)cc2)CC1 (stereo not drawn),56 AU (inactive)
8,CCCCC1C(=O)N(c2ccccc2)N(c2ccccc2)C1=O,156 AU (active)
9,O=c1[nH]c(=O)n([C@H]2C[C@H](O)[C@@H](CO)O2)cc1F,12 AU (inactive)
10,C[C@]12CCC(=O)C=C1C=C[C@@H]1[C@@H]2CC[C@@]2(C)[C@H]1CC[C@@]21CCC(=O)O1,40 AU (inactive)
11,C=CC(N)CCC(=O)O (stereo not drawn),92 AU (inactive)
12,C/C=C/c1ccc(OC)cc1,76 AU (inactive)
13,C[C@]12C=CC(=O)C=C1CC[C@H]1[C@@H]3C[C@@H](O)[C@](O)(C(=O)CO)[C@@]3(C)C[C@H](O)[C@@]12F,36 AU (inactive)
14,c1ccc(CN(CC2=NCCN2)c2ccccc2)cc1,112 AU (inactive)
15,CO[C@@]1(NC(=O)CSCC#N)C(=O)N2C(C(=O)O)=C(CSc3nnnn3C)CS[C@@H]21,108 AU (inactive)
16,Cc1nnc(SCC2=C(C(=O)O)N3C(=O)[C@@H](NC(=O)Cn4cnnn4)[C@H]3SC2)s1,28 AU (inactive)
17,CC(=O)OC(C)C[N+](C)(C)C (stereo not drawn),104 AU (inactive)
18,Cc1ccc(C(=O)c2ccc(CC(=O)O)n2C)cc1,84 AU (inactive)
19,Cn1c(=O)c2c(ncn2C)n(C)c1=O,32 AU (inactive)

# Tested on: not listed separately
# Test: galactose survival enhancers in mitochondrial complex I cybrids – cell-based, galactose medium, ATP luminescence, primary screen (AID 1645843);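 also: positive z means more ATP and so rescue of galactose-driven cybrid death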
# Conditions: complex I mutant cybrid cells, 72 h, stronger effect = higher value
row,Structure (SMILES),z-score
1,CCCCNc1ccc(C(=O)OCCN(C)C)cc1,-0.23 (inactive)
2,Clc1ccc(C(c2ccccc2Cl)C(Cl)Cl)cc1 (stereo not drawn),-1.24 (inactive)
3,CN1CCN2c3ccccc3Cc3ccccc3C2C1 (stereo not drawn),-0.385 (inactive) and 2.53 (active) and -0.36 (inactive)
4,NCCS,0.24 (inactive)
5,CCOC(=O)C1=C[C@]2(CC)CCCN3CCc4c(n1c1ccccc41)[C@@H]32,0.33 (inactive) and -0.95 (inactive) and -0.445 (inactive)
6,CN1Cc2c(N)cccc2C(c2ccccc2)C1 (stereo not drawn),-0.015 (inactive)
7,Nc1c(Br)cc(Br)cc1CNC1CCC(O)CC1 (stereo not drawn),-0.32 (inactive) and 0.295 (inactive)
8,O=C(O)CCC(=O)c1ccc(-c2ccccc2)cc1,0.975 (inactive)
9,NCCS(=O)(=O)O,0.675 (inactive)
10,CN(C)CCOC(=O)COc1ccc(Cl)cc1,1.14 (inactive)
11,COc1ccnc(CS(=O)c2nc3ccc(OC(F)F)cc3[nH]2)c1OC (stereo not drawn),1.18 (inactive)
12,COc1ccccc1OCC(O)CO (stereo not drawn),0.37 (inactive)
13,Cc1ccccc1N1C(=O)c2cc(S(N)(=O)=O)c(Cl)cc2NC1C (stereo not drawn),-0.04 (inactive)
14,NC(N)=Nc1nc(CSCC/C(N)=N/S(N)(=O)=O)cs1,0.125 (inactive) and 0.38 (inactive)
15,O=C(NC(Cc1cc(=O)[nH]c2ccccc12)C(=O)O)c1ccc(Cl)cc1 (stereo not drawn),0.47 (inactive)
16,COC(=O)N/N=C/c1c[n+]([O-])c2ccccc2[n+]1[O-],0.34 (inactive)
17,CC[N+](CC)(CC)CCOc1cccc(OCC[N+](CC)(CC)CC)c1OCC[N+](CC)(CC)CC,0.34 (inactive) and 0.415 (inactive)
18,CO[C@]12C[C@@H](COC(=O)c3cncc(Br)c3)CN(C)[C@@H]1Cc1cn(C)c3cccc2c13,1.27 (inactive)
19,NCCCC(=O)O,0.26 (inactive)
20,O=C1CCc2cc(OCCCCc3nnnn3C3CCCCC3)ccc2N1,-1.27 (inactive) and -0.71 (inactive)

row,Structure (SMILES),z-score
1,CCC1(C)CC(=O)NC1=O (stereo not drawn),0.235 (inactive)
2,CC(=O)Nc1ccc(O)cc1,-0.13 (inactive)
3,C#CCN(C)Cc1ccccc1,0.465 (inactive) and 0.37 (inactive)
4,NC(=O)c1ncn([C@@H]2O[C@H](CO)[C@@H](O)[C@H]2O)n1,0.88 (inactive) and 1.56 (inactive)
5,NC(CO)C(=O)NNCc1ccc(O)c(O)c1O (stereo not drawn),-1.5 (inactive) and -0.255 (inactive)
6,C[n+]1ccccc1/C=N/O,0.085 (inactive)
7,O=C1C(=O)c2ccccc2C(O)=C1C1CCC(c2ccc(Cl)cc2)CC1 (stereo not drawn),-0.055 (inactive)
8,CCCCC1C(=O)N(c2ccccc2)N(c2ccccc2)C1=O,0.865 (inactive) and 0.7 (inactive)
9,O=c1[nH]c(=O)n([C@H]2C[C@H](O)[C@@H](CO)O2)cc1F,1.93 (active)
10,C[C@]12CCC(=O)C=C1C=C[C@@H]1[C@@H]2CC[C@@]2(C)[C@H]1CC[C@@]21CCC(=O)O1,-0.645 (inactive)
11,C=CC(N)CCC(=O)O (stereo not drawn),0.155 (inactive)
12,C/C=C/c1ccc(OC)cc1,0.095 (inactive)
13,C[C@]12C=CC(=O)C=C1CC[C@H]1[C@@H]3C[C@@H](O)[C@](O)(C(=O)CO)[C@@]3(C)C[C@H](O)[C@@]12F,2.37 (active) and 0.76 (inactive)
14,c1ccc(CN(CC2=NCCN2)c2ccccc2)cc1,-0.39 (inactive) and 0.065 (inactive)
15,CO[C@@]1(NC(=O)CSCC#N)C(=O)N2C(C(=O)O)=C(CSc3nnnn3C)CS[C@@H]21,0.77 (inactive)
16,Cc1nnc(SCC2=C(C(=O)O)N3C(=O)[C@@H](NC(=O)Cn4cnnn4)[C@H]3SC2)s1,-0.3 (inactive)
17,CC(=O)OC(C)C[N+](C)(C)C (stereo not drawn),0.455 (inactive)
18,Cc1ccc(C(=O)c2ccc(CC(=O)O)n2C)cc1,1.02 (inactive)
19,Cn1c(=O)c2c(ncn2C)n(C)c1=O,0.3 (inactive)
